Shown are actives, neighbours in structure and some others; about 0.71% of the full set was active somewhere.
sdo1 growth = compounds rescuing growth of sdo1-depleted yeast, bone marrow failure model | S. cerevisiae sdo1-depleted JHY4D growth rescue, OD600 30 h; active compounds read high; pdr5 snq2 efflux-pump mutant strain | z-score at 10 µM | 0.21% of 140,000 active | AID 817;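 active = z-score above 3 at both the 24 hr and the 30 hr optical density reads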
Mac1 fbg enh = increases human CD11b/CD18 adhesion to fibrinogen; K562 CD11b/CD18 adhesion to fibrinogen, ATPlite luminescence; AID 1499; 0.07% of 93,000 active; activation, % at 10 µM;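 active = 10 µM primary screen giving 50% or more activity, confirmed by 40% or more on retest at that dose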
Target sequence (P05107 whole entry, looked up, other chains not shown): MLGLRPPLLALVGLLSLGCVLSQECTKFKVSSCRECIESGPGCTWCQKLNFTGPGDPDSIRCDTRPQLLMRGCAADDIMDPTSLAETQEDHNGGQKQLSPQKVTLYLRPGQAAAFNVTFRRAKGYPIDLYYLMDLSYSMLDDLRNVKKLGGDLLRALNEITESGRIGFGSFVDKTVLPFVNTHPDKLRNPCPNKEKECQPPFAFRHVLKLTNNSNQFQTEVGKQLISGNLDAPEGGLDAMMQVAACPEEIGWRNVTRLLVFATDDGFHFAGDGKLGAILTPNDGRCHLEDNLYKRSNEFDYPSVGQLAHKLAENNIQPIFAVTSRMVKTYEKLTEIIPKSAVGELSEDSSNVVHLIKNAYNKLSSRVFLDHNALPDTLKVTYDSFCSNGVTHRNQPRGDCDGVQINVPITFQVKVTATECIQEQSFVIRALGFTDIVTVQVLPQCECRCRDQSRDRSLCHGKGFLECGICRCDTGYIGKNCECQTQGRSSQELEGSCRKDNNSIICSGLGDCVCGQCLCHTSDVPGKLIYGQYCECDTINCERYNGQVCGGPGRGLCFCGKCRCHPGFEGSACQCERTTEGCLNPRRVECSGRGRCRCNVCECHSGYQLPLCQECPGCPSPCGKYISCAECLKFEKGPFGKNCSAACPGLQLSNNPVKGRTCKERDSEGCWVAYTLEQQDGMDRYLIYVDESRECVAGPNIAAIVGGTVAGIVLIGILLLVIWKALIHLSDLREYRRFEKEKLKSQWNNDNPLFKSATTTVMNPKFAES
CD11b adhes inh = inhibitors of human CD11b/CD18 binding to fibrinogen; 0.54% of 93,000 active; K562 CD11b/CD18 adhesion to fibrinogen, ATPlite luminescence; Mn2+ added to activate the integrin; inhibition, % at 10 µM;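 active = primary inhibition of 50% or more at 10 µM, then 40% or more on retest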
Phagocyt inh = macrophage phagocytosis inhibition; J774A.1 macrophage IgG-bead phagocytosis, imaging; inhibition, % at 5 µM; 0.07% of 110,000 active; AID 1029;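 active = inhibition above the mean of the plate negative controls plus 5 SD, cut at about 13% in these data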;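 note: phagocytic index as fraction of beads internalized from green versus red external bead signal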
sdo1 rescue conf = confirmation of growth rescue in SDO1-depleted yeast, bone marrow failure; 44% of 440 active; OD recovery (test concentration not listed); AID 949; S. cerevisiae JHY4D (SDO1-depleted) growth rescue, OD600, 30 h; active compounds read high; efflux-deficient strain, SNQ2 and PDR5 mutated; shares compounds with sdo1 growth;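 active = yeast growth recovered at 30 hours, either rising with dose fitted slope above 0.001 or with average optical density gain above 0.07, some results past the limit were not filed as active; inactive = growth falling with dose or no effect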
A number is an active result; n = inactive; x = not tested or not shown; [ ] = dose if it differs, or a comment.

SMILES	sdo1 growth	Mac1 fbg enh	CD11b adhes inh	Phagocyt inh	sdo1 rescue conf
COc1ccc(-n2c(=O)c3ccccc3n(CC(=O)NC3CCCC3)c2=O)c(OC)c1	n	n	n	n	x
O=C(NCCCN1CCN(CCCNC(=O)c2cccc([N+](=O)[O-])c2)CC1)c1cccc([N+](=O)[O-])c1	11	x	x	n	n
Cc1cc(C)c(S(=O)(=O)Nc2ccccc2-c2ccccc2)c(C)c1	n	n	n	n	x
COc1ccc(-c2cc(C(F)(F)F)nc(SCC(=O)Nc3cc(C)on3)n2)cc1	n	n	n	n	0.0841
O=c1c2ccc(Cl)cc2[nH]c(=S)n1CCC1=CCCCC1	n	x	x	n	x
Cc1cc(C(=O)Nc2ncn[nH]2)ccc1[N+](=O)[O-]	n	x	x	n	x
COc1cc(/C=N/NC(=O)CNc2n[nH]c(=O)[nH]c2=O)ccc1O	n	x	x	n	x
CCN1CCN(C(c2cccs2)C(C)NC(=O)c2cccnc2)CC1 (centres undefined)	n	x	x	x	x
O=S(=O)(Nc1nc2ccccc2nc1Nc1ccc2c(c1)OCCO2)c1cccs1	n	n	90.3	n	x
CCCn1c(SCC(=O)c2c[nH]c3ccccc23)nnc1-c1ccncc1	n	n	n	n	x
O=C1CC(O)(C(F)(F)F)Oc2c1ccc1ccccc21 (centres undefined)	n	n	89.6	n	x
CCn1nnnc1SCC(=O)c1ccc2c(c1)OCCO2	10.2	x	x	x	n
Cc1cc(N2CCN(C(c3ccccc3)c3ccccc3)CC2)n2ncnc2n1	n	n	n	n	x
O=C(NC1CCCCC1)C(c1cccnc1)N(C(=O)CCl)c1cccc(Cl)c1 (centres undefined)	n	x	x	n	x
Nc1c(-c2ccc(Cl)cc2)cnn1C1CCS(=O)(=O)C1 (centres undefined)	n	n	n	n	x
Cc1ccc(S(=O)(=O)C(C#N)c2nc3ccccc3nc2N2CCCC2)cc1 (centres undefined)	n	n	n	n	x
Clc1ccc(OCc2cnc(Cl)s2)cc1	n	n	n	n	x
Cc1ccc(S(=O)(=O)N2CCCCC2)cc1NC(=O)COC(=O)Cc1c(F)cccc1Cl	17	x	x	n	0.09
CCOc1ccc(C2C(C#N)=C(N)SC(N)=C2C#N)c(OCC)c1	n	n	n	n	x
COc1ccc(/C=N/NC(=O)CNc2n[nH]c(=O)[nH]c2=O)cc1OC	n	n	n	96.9[artifact]	x
Oc1csc(Cc2nc(-c3ccc4ccccc4c3)cs2)n1	n	n	n	x	x
COc1cc(/C=N/NC(=S)N/N=C/c2cc(OC)c(OC)c(OC)c2)cc(OC)c1OC	3	x	x	n	n
O=C(COc1ccccc1C(=O)N/N=C\c1ccc(O)c(O)c1)N/N=C/c1ccc(O)c(O)c1	n	x	x	x	n
COc1ccc(C(=O)N2CCCC2)cc1	n	n	n	n	x
CC1CCN(c2ccc(C(=O)NCc3ccco3)cc2[N+](=O)[O-])CC1	11	x	x	n	0.095
SMILES	sdo1 growth	Mac1 fbg enh	CD11b adhes inh	Phagocyt inh	sdo1 rescue conf
COc1ccccc1OC(C)C(=O)O (centres undefined)	5.2	n	n	x	n
COC(C(=O)Nc1ccc(S(=O)(=O)Nc2cccc3ccccc23)cc1)c1ccccc1 (centres undefined)	8.8	n	n	n	n
COc1ccccc1NC(=O)N1CCN(c2ncccn2)CC1	n	n	n	x	x
Cc1ccc(C(=O)N(Cc2ccc3c(c2)OCO3)Cc2nc3ccccc3c(=O)[nH]2)cc1	8.5	n	n	n	0.091
CCc1ccc(/C=C2\Oc3cc(OS(C)(=O)=O)ccc3C2=O)cc1	n	n	n	x	x
CCOc1ccc(C(=O)NCc2ccccc2)cc1Br	n	x	x	n	x
COc1cc(C(=O)N2CCC(C(=O)Nc3cccc(C(C)=O)c3)CC2)cc(OC)c1OC	n	n	n	n	n
Cc1ccccc1OCCCC(=O)Nc1ccccc1C(F)(F)F	n	x	x	x	x
COC(C(=O)Nc1ccc(S(=O)(=O)Nc2ccc(F)cc2)cc1)c1ccccc1 (centres undefined)	n	n	n	n	x
Fc1ccccc1NC(=S)N1CCN(Cc2ccccc2)CC1	n	x	x	n	x
Cc1onc(-c2c(F)cccc2Cl)c1C(=O)NC1CCSC1=O (centres undefined)	4.99	n	n	n	n
COCCN1C(=O)C(O)=C(C(=O)c2ccco2)C1c1cccc(Oc2ccccc2)c1 (centres undefined)	9.03	n	n	n	0.0761
O=C(CNc1ccccc1)Nc1ccc(F)cc1	n	n	n	n	x
COc1ccc(-c2cc(C(F)(F)F)nc(-n3ccnc3C)n2)cc1	n	n	n	n	x
COc1ccccc1/C=C/C(=O)NC(=S)Nc1ccc(S(=O)(=O)N(C)c2ccccc2)cc1	n	x	x	x	n
CCOc1ccc(C(=O)NC(=S)NCc2cccnc2)cc1	n	x	x	n	0.105
COC(=O)c1c(C(=O)OC)c2cc(C)ccn2c1Cl	10.6	n	n	n	0.0837
COc1ccc(S(=O)(=O)N(CC(=O)NCC2CCCO2)c2ccc(F)cc2)cc1OC (centres undefined)	n	n	n	n	x
COc1ccc(C(C2C(=O)CC(C)(C)CC2=O)C2C(=O)CC(C)(C)CC2=O)cc1COCC(F)(F)F	14	x	x	n	0.082
Cc1nnc(SCC(=O)c2cc(C)n(-c3ccc4c(c3)OCO4)c2C)s1	n	n	n	n	x
COc1ccc(OC)c(C(=O)c2ccc(C(=O)N3CCCCC3)cc2)c1	n	x	x	x	x
Cc1ccccc1NCC(=O)N/N=C\C=C\c1cccc([N+](=O)[O-])c1	n	x	x	n	x
Cc1ccc2c(c1)[C@@H](O)C[C@@H](C)N2N=O	n	x	x	x	x
O=C(COC(=O)/C=C/c1ccccc1[N+](=O)[O-])Nc1ccc(OC(F)F)cc1	11.3	x	x	n	n
CC1CC(C)CN(CCOc2ccc(Br)cc2)C1 (centres undefined)	n	x	x	n	x
SMILES	sdo1 growth	Mac1 fbg enh	CD11b adhes inh	Phagocyt inh	sdo1 rescue conf
O=C(CN1C(=O)/C(=C\c2ccc(F)cc2)Oc2ccccc21)NCc1ccco1	n	n	n	n	x
N=c1c2c3c(sc2ncn1CCN1CCOCC1)CCCCC3	11	n	n	n	n
CCN1CCN(CC(O)COCCOc2ccc(Br)cc2)CC1 (centres undefined)	6.9	x	x	n	n
Brc1ccccc1OCCCn1cnc2ccccc21	n	n	n	n	x
Nc1nnc(SCC(=O)N2CCN(Cc3ccccc3)CC2)s1	n	n	n	n	x
CC1=C/C(=N\OS(=O)(=O)c2ccccc2)C(C(C)C)=CC1=O	n	x	x	n	x
COc1ccc(C)cc1S(=O)(=O)N1CCC(C(=O)N2CCN(C)CC2)CC1	n	x	x	n	x
COc1cccc(OC)c1NC(=O)Cc1nn(C)c(=O)c2ccccc12	n	n	n	n	x
CN(C)CCCNC(=O)C1CCNCC1	3.07	n	n	n	0.104
Cc1ccccc1NC(=S)NNc1ncc(C(F)(F)F)cc1Cl	n	n	n	n	x
CCOc1ccc(C(=O)N2CCCC2)cc1OC	n	n	n	n	x
CCOc1ccc(NC(=O)c2ccncc2)cc1	4.08	n	n	n	n
CCOc1ccc(NC(=O)N2CCC(C(N)=O)(N3CCCCC3)CC2)cc1	13	x	x	x	n

Source: PubChem (several laboratories)
